Data from PubChem BioAssay (NCI).
The panel holds about 83,000 compounds, 20% with a hit somewhere; the sample as a whole holds those more often.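 Each cell line was grown in a 96-well plate and treated with one concentration of compound for 48 hours. Values below 10 were considered active.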 A number with no mark means an inactive call. Active and inactive are the calls of the source.

Tests used:
Assay in all cases: NCI-60 one-dose screen, 48 h (100 = growth as untreated, 0 = no growth, -100 = all killed)
NCI-H23 lung = conditions: 10 µM unless noted
NCI-H226 lung = conditions: 10 µM unless noted
NCI-H322M lung = conditions: 10 µM unless noted
HOP-92 NSCLC = conditions: 10 µM
NCI-H522 lung = conditions: 10 µM
A549/ATCC NSCLC = conditions: 10 µM unless noted
786-0 renal = conditions: 10 µM unless noted
COLO 205 colon = conditions: 10 µM unless noted
DU-145 prostate = conditions: 10 µM unless noted
K-562 leukemia = conditions: 10 µM unless noted
MALME-3M melanoma = conditions: 10 µM unless noted
RXF 393 renal = conditions: 10 µM unless noted
SF-268 CNS = conditions: 10 µM unless noted
SF-295 CNS = conditions: 10 µM unless noted
SF-539 CNS = conditions: 10 µM unless noted
UACC-257 melanoma = conditions: 10 µM unless noted
M14 melanoma = conditions: 10 µM unless noted
MDA-MB-231 breast = conditions: 10 µM unless noted
NCI-H460 lung = conditions: 10 µM unless noted

SMILES	growth (NCI-H23 lung)	growth (NCI-H226 lung)	growth (NCI-H322M lung)	growth (HOP-92 NSCLC)	growth (NCI-H522 lung)	growth (A549/ATCC NSCLC)	growth (786-0 renal)	growth (COLO 205 colon)	growth (DU-145 prostate)	growth (K-562 leukemia)	growth (MALME-3M melanoma)	growth (RXF 393 renal)	growth (SF-268 CNS)	growth (SF-295 CNS)	growth (SF-539 CNS)	growth (UACC-257 melanoma)	growth (M14 melanoma)	growth (MDA-MB-231 breast)	growth (NCI-H460 lung) [%]
CCCCN(CCC)CCCCCCCCCCN1CCCc2ccccc21	71.5%	99.5%	99.4%	48.8%	62%	97.3%	88.8%	91.7%	77.1%	17.5%	74.3%	109%	75.7%	83.6%	101%	106%	88.6%		
C=CCNC(=S)NNc1ccc([N+](=O)[O-])cn1	93.5%	94.4%	89.7%	98.1%	80.4%	101%	105%	110%	104%	94.3%	79.6%	104%	97.7%	96.9%	104%	97.9%	96%	89.7%	
CCCCCCNC(=O)Oc1ccc(/C(=C(/C)Cc2ccc(OC)cc2)c2ccc(OCCN3CCCCC3)cc2)cc1	90.9%	92%	89.5%	60.5%	85.6%	77.6%	78.5%	79.4%	98.9%	36.8%	101%	84.4%	81.9%	105%	91.8%	88.9%	84.6%	84.5%	
Cc1ncc(C(=O)Nc2ccc(CN3CCN(C)CC3)c(C(F)(F)F)c2)cc1C#Cc1c(N)ncc2ccc(F)cc12	-79.4% (active)	19.5%	-89.7% (active)	-29.9% (active)	37.3%	-69.9% (active)	-70.5% (active)		-88.6% (active)	-57.1% (active)	-79.6% (active)	-88.1% (active)	20%	42%	-93.6% (active)	-18.6% (active)	-74.9% (active)	-88.9% (active)	
c1ccc(-c2cn3ccnc3c(-c3ccc4ncn(C5CCCCC5)c4c3)n2)cc1	54.7%	66.1%	94.8%	46.3%	41.9%	66.7%	63.2%	79.3%	70.7%	29.4%		55%	78.2%	60.2%	72.2%	94.8%	61.8%	58.5%	
O=C(/C=C\c1ccccc1Cl)c1ccccc1	91.9%	86.2%	104%	112%	100%		93.9%	120%	101%	102%	98.9%	89.7%	93.4%	75.2%	103%	119%	101%	91.7%	
CC(=O)C(CO)C(=O)Nc1ccccc1 (stereo not drawn)	103%	96.9%	85.9%	96.6%	82.3%	93.6%	96.8%	99.5%	112%	102%	109%		107%	107%	95.4%	85.7%	99.5%	102%	
COc1cc(-c2c3c(cn2CCN2CCCCC2)-c2oncc2CC3)cc(OC)c1OC	98.6%	90.2%	110%	81.8%	90.9%	101%	105%	103%	109%	108%	110%	100%	94.7%	97.6%	94%	109%	105%	109%	
CC(=N\N=C(N)N)/C(=N/N=C(N)N)c1ccccc1	43.1%	91.4%	76.4%	95.2%	94.4%	86.2%	101%	6.49% (active)	51.7%	91.3%	99.2%	104%		99.1%	74.6%	93.2%	88.6%	116%	
CN1C(=O)C(=Cc2coc3ccc(Br)cc3c2=O)C(=O)N(C)C1=O	94.5%	97.2%	124%	81.3%	95%	97.8%	112%	106%	103%	127%	139%	93.6%	97.6%	120%	100%	101%	99.8%	97.6%	
COC(=O)c1ccc(C(=Nc2ccc(N(C)C(=O)CN3CCN(C)CC3)cc2)c2c(O)[nH]c3ccc(C(=O)OC)cc23)cc1	35.4%	33%	47.3%	51.1%	19%	35.6%	36.4%	21.8%	38.2%	7.19% (active)	-14.7% (active)	17.7%	32.8%	44.4%	23.3%	67.7%	28.7%	49.2%	
COc1ccc2cnc(N)c(C#Cc3cc(C(=O)Nc4ccc(CN5CCN(C)CC5)c(C(F)(F)F)c4)cnc3C)c2c1	52.3%	26.8%	70.3%	20.1%	69.7%	61.5%	-50.3% (active)		64%	-42.8% (active)	-66.4% (active)	-12.9% (active)	62.5%	78.9%	31.3%	33.1%	7.97% (active)	9.87% (active)	
O=Nc1c(-c2c(O)[nH]c3cc(Br)ccc23)[nH]c2ccccc12	-80.8% (active)	-39.4% (active)	16.6%	14.4%	-29% (active)	-61.9% (active)	6.13% (active)	-100% (active)	-88.8% (active)	-64.1% (active)	61.6%	-62.6% (active)	-61% (active)	-26.2% (active)	-44.8% (active)	-78.8% (active)	31.1%	9.57% (active)	
CCOC(=O)C(C)C(C)(O)c1ccccc1 (stereo not drawn)	98.5%	94.1%	93.2%				94.1%	112%	110%	100%	84.2%	103%	98.6%	103%	105%		96.3%	103%	103
O=C(Nc1cccc(Cn2c(=O)[nH]c3ccc(Oc4ncccn4)cc3c2=O)c1)c1cccc(F)c1	82.2%	74.1%	86.4%		60.9%	70.2%	65.6%		80.1%	45.1%	97.2%	87.1%	74.1%	81.8%	80.1%	67.3%	78.6%	74.7%	
CCNc1nnc(COc2ccc(CNC(=O)CCCC/C=C/C(C)C)cc2OC)o1	93.7%	101%	107%		83.7%	97%	95.5%	110%	109%	91.6%		120%	97.1%	97.1%	104%	105%	102%	104%	
CC(C)CSc1nc(-c2ccc(F)cc2)c(C#N)c(N2CCCCC2)n1	83.7%	90.5%	94%	97.5%	82.6%	86.6%	90.8%	96.2%	94.1%	95.8%	86.1%	87.7%	90.9%	92.6%	103%	100%	89.8%	101%	
COc1ccc(Cn2cc3c(c2)-c2oncc2CC3)cc1OC	16.9%	31.4%	22.9%	84.4%	20.5%	25.9%	22%	-18.2% (active)	10.3%	16.9%		9.09% (active)	33.1%		-21.5% (active)	59.2%	4.9% (active)	16.9%	
